HP1b chromo inh: HTS for Inhibitors of HP1-beta Chromodomain Interactions with Methylated Histone Tails; Potency, µM (top dose mostly 114 µM), without a hit: top-dose activity change, negative = inhibition, hits mostly inhibitors; AID 540317, 2011; AlphaScreen HP1-beta / biotin-H3K9me3 peptide binding; actives 0.56% (n = 390,000); further: potency means the concentration at half of the fitted maximal effect; nearly all actives have a fitted effect of over 70% in size
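HP1-beta protein (50 nM final) preincubated 30 min at room temperature with biotinylated H3(1-18)K9me3 peptide (50 nM) in PBS pH 7.4, 0.01% Tween-20, then compound added for 30 min. AlphaScreen streptavidin donor/nickel chelate acceptor beads (10 ug/mL final), 30 min dark, luminescence read.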
PLK1 PBD block: qHTS for Inhibitors of PLK1-PDB (polo-like kinase 1 - polo-box domain): Primary Screen; AID 720504, 2013; Plk1 PBD binding of FITC phosphopeptide, fluorescence polarization; actives 2.8% (n = 360,000); Potency, µM, inactives show max response, negative = inhibition, most hits filed as inhibitors; Serine/threonine-protein kinase PLK1 (Homo sapiens), P53350; further: potency means the concentration at half of the fitted maximal effect; series mostly up to about 57 µM; on the % scale 0 is the no-effect control and ±100 the full control effect; nearly all actives have a fitted effect of over 65% in size
G9a inh: qHTS Assay for Inhibitors of Histone Lysine Methyltransferase G9a. actives 8.8% (n = 350,000). Histone-lysine N-methyltransferase EHMT2 (Homo sapiens), Q96KQ7. G9a H3K9 monomethylation, AlphaScreen, 2 h. Potency, µM (titrated, usually from 102 µM), for the others: at the highest dose activity, negative = inhibition, hits mostly inhibitors; further: potency means the concentration at half of the fitted maximal effect; on the % scale 0 is the no-effect control and ±100 the full control effect; nearly all actives have a fitted effect of over 75% in size
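AlphaScreen read-out: biotin-H3K9 peptide (500 nM) methylation by 20 nM enzyme with 20 uM SAM, 2 h at room temperature after 15 min compound preincubation; anti-monomethyl H3K9 antibody plus donor/acceptor beads, 10 min dark.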
BAZ2B inh: qHTS Assay for Inhibitors of BAZ2B. Bromodomain adjacent to zinc finger domain protein 2B (Homo sapiens), Q9UIF8. AlphaScreen BAZ2B-H3K14Ac peptide displacement. Potency, µM (highest dose often 114 µM), inactives show at the top dose activity change, negative = inhibition, most hits filed as inhibitors. actives 4.4% (n = 360,000). AID 504333, 2011; further: potency means the concentration at half of the fitted maximal effect; on the % scale 0 is the no-effect control and ±100 the full control effect; nearly all actives have a fitted effect of over 60% in size
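Complex of BAZ2B and biotin-H3K14Ac (50 nM apiece) forms over 30 min at RT, then faces library compounds up to 110 uM for another 30 min; AlphaScreen beads added, 20 min dark incubation, luminescence read.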
PI5P4K alpha inh: qHTS for Inhibitors of phosphatidylinositol 5-phosphate 4-kinase (PI5P4K). PI5P4Kalpha enzyme, ADP-Glo luminescence, 60 min; active compounds read low. actives 1.2% (n = 330,000). max response, %. AID 652105, 2013; active means max response of -50% or lower; inconclusive means between -30% and -50%; inactive means -30% or higher; further: value at the top dose of about 77 µM; on the % scale 0 is the no-effect control and ±100 the full control effect
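Luminescence from ADP-Glo served as readout of PI5P4Kalpha activity in a qHTS format. Reaction: enzyme, substrate, compound, ATP at 5 microM final, 60 min at RT.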
JMJD2A Tudor: qHTS Assay for Inhibitors of JMJD2A-Tudor Domain | Lysine-specific demethylase 4A (Homo sapiens), O75164 | AlphaScreen JMJD2A-Tudor / H3K4me3 peptide binding | Potency, µM (highest dose often 114 µM), for the others: at the highest dose activity change, negative = inhibition, hits mostly inhibitors | actives 4.4% (n = 390,000); further: potency means the concentration at half of the fitted maximal effect; on the % scale 0 is the no-effect control and ±100 the full control effect; nearly all actives have a fitted effect of over 50% in size
Target sequence (O75164 whole entry, looked up, the tested form may be a part): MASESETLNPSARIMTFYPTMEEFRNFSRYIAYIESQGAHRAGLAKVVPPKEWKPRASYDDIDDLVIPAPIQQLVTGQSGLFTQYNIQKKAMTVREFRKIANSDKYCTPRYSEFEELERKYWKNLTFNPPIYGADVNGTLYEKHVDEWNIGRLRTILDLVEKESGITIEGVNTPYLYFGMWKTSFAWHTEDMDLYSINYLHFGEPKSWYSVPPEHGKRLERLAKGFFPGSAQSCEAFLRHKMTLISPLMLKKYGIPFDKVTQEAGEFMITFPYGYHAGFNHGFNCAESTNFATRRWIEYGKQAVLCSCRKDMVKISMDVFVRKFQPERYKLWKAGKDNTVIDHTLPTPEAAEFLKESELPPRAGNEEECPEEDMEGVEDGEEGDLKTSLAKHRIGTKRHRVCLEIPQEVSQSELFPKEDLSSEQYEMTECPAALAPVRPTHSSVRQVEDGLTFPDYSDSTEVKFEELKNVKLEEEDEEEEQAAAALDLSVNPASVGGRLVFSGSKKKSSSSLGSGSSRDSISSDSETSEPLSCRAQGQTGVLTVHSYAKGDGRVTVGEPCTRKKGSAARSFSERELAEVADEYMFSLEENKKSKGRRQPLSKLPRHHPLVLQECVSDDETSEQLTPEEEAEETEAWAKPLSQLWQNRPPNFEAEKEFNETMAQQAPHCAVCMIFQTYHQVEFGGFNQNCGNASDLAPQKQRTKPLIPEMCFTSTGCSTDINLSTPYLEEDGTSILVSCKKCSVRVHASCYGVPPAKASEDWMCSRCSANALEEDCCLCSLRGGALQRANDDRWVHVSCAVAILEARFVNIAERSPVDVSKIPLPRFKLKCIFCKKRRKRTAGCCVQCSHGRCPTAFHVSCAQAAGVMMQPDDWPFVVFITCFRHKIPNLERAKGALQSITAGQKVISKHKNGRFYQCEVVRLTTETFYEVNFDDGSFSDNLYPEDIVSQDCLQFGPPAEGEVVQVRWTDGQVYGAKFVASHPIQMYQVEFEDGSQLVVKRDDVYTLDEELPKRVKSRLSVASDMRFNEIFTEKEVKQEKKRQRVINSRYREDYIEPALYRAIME
Starred values were filed as active, the others as inactive; ? = inconclusive; / = no result shown; [ ] = dose if it differs, or a comment. In the library only some 12% were active in any assay of this set; here they are far more common. Unless noted, the call rests on the fitted dose curve; in most records, active means well fitted curve in the direction sought with a large enough effect; inconclusive means small, poorly fitted or top-dose-only effect, or another doubt; inactive means no such curve, though single readings can be large; an effect the other way counts as inactive or inconclusive.

SMILES	HP1b chromo inh	PLK1 PBD block	G9a inh	BAZ2B inh	PI5P4K alpha inh	JMJD2A Tudor
O=C(NC(=S)Nn1cnnc1)c1ccccc1Br	?	30µM*	-127%[59 µM]	-28%	-14	-15%
COc1cccc(NC(=O)CCC(=O)N2Cc3ccccc3Oc3ncccc32)c1	32%	/	-11%[59 µM]	8%[57.1 µM]	/	-13%
COc1cccc(NC(=O)CN(C)C(=O)c2cccc(NS(=O)(=O)c3ccccc3)c2)c1	23%	-13%	-4%[12.7 µM]	11%	-1	-9%
CCCOc1ccc(C(=O)c2nc3c(n2O)CCCCC3)cc1	10%	-5%	-20%[12.7 µM]	-5%	/	?
CCC1=NN2C(=N)/C(=C\c3ccc(OCCOc4ccc(NC(C)=O)cc4)cc3)C(=O)N=C2S1	23%	?	0%	-28%	-3	-23%
CC(=O)c1ccc(NC(=O)c2c(C)nn(-c3ccccc3)c2Cl)cc1	30%	-2%	/	?	2	-7%
CCOC(=O)C(Sc1nn(C)c(=S)s1)C(C)=O (stereo not drawn)	43%	-8%	18µM*	-35%	/	-11%
CCN(CC)CCCN1C(=O)C(O)=C(C(=O)c2ccco2)C1c1ccc(C)o1 (stereo not drawn)	16%	-20%	/	/	-1	?
O=C(CN1C(=O)CSc2ccc(S(=O)(=O)N3CCCC3)cc21)NCc1ccccc1Cl	15%	/	-4%[59 µM]	-17%	/	-18%
Nc1nc(=S)n(-c2ccccc2)[nH]1	?	24µM*	10µM*	?	5	3.5µM*
O=C(NCc1n[nH]c(=S)n1-c1ccccc1Cl)c1ccc(S(=O)(=O)N2CCCCC2)cc1	38%	5%	10µM*	4%	8	-32%
O=C(c1ccccc1)c1nc2c(n1O)CCCCC2	15%	-4%	56µM*	79µM*	-1	-13%
COc1ccc(N2CCN(C(=O)c3cccc(NC(=O)c4nsc5ccccc45)c3)CC2)cc1	?	/	10µM*	7.9µM*	/	?
C[C@@H]1CN([C@@H](C)CO)S(=O)(=O)c2ccc(Br)cc2O[C@@H]1CN(C)Cc1cccnc1	/	1%	/	/	-8	/
CCc1cccc(CC)c1NC(=O)CSc1nc2ccc(N3C(=O)C4C(C3=O)[C@H]3C=C[C@@H]4C3)cc2s1 (stereo partly drawn)	-15%	-5%	1.4µM*	-35%	-1	-19%
Cc1ccc(NC(=S)N/N=C/c2cccn2Cc2ccccc2F)cc1	26%	-22%	?	28µM*	4	?
COc1cccc(NC(=O)CN(C)CC(=O)NCc2ccco2)c1	24%	-15%	12%[12.7 µM]	7%	-1	-10%
O=[N+]([O-])c1cccc(S(=O)(=O)Nc2ccc(S(=O)(=O)N3CCCC3)cc2)c1	38%	3%	/	/	-3	-8%
CCN(C(=O)c1sc2nc3n(c(=O)c2c1C)CCCCC3)c1ccccc1F	58%	/	8.9µM*	-34%	/	-2%
COc1ccc(C2=NOC(Cn3nc(C(=O)NCc4ccccc4OC)cc3-c3ccccc3)C2)cc1 (stereo not drawn)	12%	-4%	-7%[2.33 µM]	-4%	0	-17%
CC(C)c1ccc(/C=C2\CC/C(=C\C=N\N(C)C)C2=O)cc1	-2%	-6%	?	56µM*	-7	?
Cc1ccc(NC(=O)c2sc3ncn(CC(=O)N4CCN(c5ccccn5)CC4)c(=O)c3c2C)cc1Cl	67%	-1%	?	-19%	-3	-6%
COc1ccc(OCCCN2CCc3ccccc3C2)cc1	28%	-25%	-23%	-7%	1	-22%
COc1cccc(C2=CC(c3ccccc3)n3ncnc3N2)c1 (stereo not drawn)	/	/	?	56µM*	/	/
C=C(C)C(=O)OCCCCCCOc1ccc(C(=O)O)cc1	?	?	10%[12.7 µM]	?	/	11µM*

Screens deposited in PubChem BioAssay by National Center for Advancing Translational Sciences (NCATS).
